# Experimental data taken from paper PMC7862700, “An all-to-all approach to the identification of sequence-specific readers for epigenetic DNA modifications on cytosine”.
# Tests used:
# Assay in all cases: DAPPL (digital affinity profiling via proximity ligation, sequencing); 10 mM Tris-HCl pH 7.5, 50 mM NaCl, 1 mM DTT, 4% glycerol, room temperature, 30 min; GST-TFs on glutathione beads, 16-mer random dsDNA library, 0.1% formaldehyde crosslink after washing; high values mean tight binding
# [1] = target: T1, FEV (Homo sapiens, UniProt Q99581 1-238); conditions: protein: recombinant; tags: N-terminal GST; dsDNA, one strand shown
# T1 sequence: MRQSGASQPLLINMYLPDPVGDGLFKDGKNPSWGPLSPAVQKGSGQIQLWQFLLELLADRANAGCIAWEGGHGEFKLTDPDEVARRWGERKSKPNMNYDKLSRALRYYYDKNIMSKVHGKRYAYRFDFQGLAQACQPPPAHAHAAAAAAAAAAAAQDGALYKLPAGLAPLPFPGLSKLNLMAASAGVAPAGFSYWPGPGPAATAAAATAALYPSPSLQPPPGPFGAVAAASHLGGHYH
# Outline: (§1)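 Yeast served to express human transcription factors as GST fusions, which were then captured on glutathione beads and labelled with DNA barcodes. Pooled with a tag-only sample, they were incubated with 200 nmole of a 16-mer random double-stranded DNA library for 30 min at room temperature in Tris/NaCl/DTT/glycerol buffer, washed, crosslinked with 0.1% formaldehyde, ligated by proximity, amplified by PCR and sequenced. Dividing each hexamer's read frequency for a factor by its frequency for the tag-only sample gives the binding signal.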
# [2] = target: ETV5 (Homo sapiens, UniProt P41161 1-510); conditions: protein: recombinant; tags: N-terminal GST; dsDNA, one strand shown
# Outline: as §1
# [3] = target: HSF1 (Homo sapiens, UniProt Q00613 1-529); conditions: protein: recombinant; tags: N-terminal GST; chain copies: 3; dsDNA, one strand shown
# Outline: as §1
# [4] = target: T2, SPIC (Homo sapiens, UniProt Q8N5J4 1-248); conditions: protein: recombinant; tags: N-terminal GST; dsDNA, one strand shown
# T2 sequence: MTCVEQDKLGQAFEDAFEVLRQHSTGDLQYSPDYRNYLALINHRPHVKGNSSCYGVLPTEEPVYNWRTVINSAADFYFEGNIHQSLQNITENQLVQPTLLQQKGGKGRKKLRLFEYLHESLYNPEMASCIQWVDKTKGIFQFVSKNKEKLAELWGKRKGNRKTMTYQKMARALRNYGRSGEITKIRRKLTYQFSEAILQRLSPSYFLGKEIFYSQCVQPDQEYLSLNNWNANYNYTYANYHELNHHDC
# Outline: as §1
# [5] = target: ELF4 (Homo sapiens, UniProt Q99607 1-663); conditions: protein: recombinant; tags: N-terminal GST; dsDNA, one strand shown
# Outline: as §1
# [6] = target: T3, ELK4 (Homo sapiens, UniProt P28324-2 1-405); conditions: protein: recombinant; tags: N-terminal GST; dsDNA, one strand shown
# T3 sequence: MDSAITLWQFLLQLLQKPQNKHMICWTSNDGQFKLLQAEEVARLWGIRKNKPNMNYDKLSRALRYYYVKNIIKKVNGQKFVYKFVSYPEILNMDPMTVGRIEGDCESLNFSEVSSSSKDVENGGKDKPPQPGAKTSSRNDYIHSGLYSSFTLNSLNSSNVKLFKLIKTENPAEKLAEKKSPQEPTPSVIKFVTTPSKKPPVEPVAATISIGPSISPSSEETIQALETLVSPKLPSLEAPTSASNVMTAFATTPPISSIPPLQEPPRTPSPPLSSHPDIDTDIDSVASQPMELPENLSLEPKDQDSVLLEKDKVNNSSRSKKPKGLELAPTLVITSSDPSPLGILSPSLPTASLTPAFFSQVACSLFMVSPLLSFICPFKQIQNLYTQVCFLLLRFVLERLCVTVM
# Outline: as §1
# [7] = target: T4, ETV2 (Homo sapiens, UniProt O00321 1-342); conditions: protein: recombinant; tags: N-terminal GST; dsDNA, one strand shown
# T4 sequence: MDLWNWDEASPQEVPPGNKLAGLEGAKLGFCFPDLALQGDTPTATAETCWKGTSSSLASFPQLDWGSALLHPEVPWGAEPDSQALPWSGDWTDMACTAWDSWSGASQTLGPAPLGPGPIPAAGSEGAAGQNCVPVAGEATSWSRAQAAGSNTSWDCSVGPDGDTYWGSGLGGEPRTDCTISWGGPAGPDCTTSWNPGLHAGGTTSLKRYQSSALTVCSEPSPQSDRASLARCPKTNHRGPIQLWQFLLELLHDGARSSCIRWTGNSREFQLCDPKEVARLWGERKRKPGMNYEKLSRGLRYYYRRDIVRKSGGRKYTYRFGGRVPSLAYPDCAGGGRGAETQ
# Outline: as §1
# [8] = target: T5, ELF3 (Homo sapiens, UniProt P78545 1-371); conditions: protein: recombinant; tags: N-terminal GST; dsDNA, one strand shown
# T5 sequence: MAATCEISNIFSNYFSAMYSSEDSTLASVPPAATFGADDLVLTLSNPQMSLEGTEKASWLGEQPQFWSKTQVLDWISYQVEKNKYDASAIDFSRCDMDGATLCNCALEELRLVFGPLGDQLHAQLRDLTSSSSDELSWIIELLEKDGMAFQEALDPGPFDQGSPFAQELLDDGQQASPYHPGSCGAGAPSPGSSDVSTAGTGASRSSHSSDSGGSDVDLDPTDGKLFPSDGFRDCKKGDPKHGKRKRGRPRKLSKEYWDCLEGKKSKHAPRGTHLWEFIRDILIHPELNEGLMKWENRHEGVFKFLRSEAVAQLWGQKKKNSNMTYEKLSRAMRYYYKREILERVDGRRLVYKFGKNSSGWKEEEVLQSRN
# Outline: as §1
# [9] = target: CRX (Homo sapiens, UniProt O43186 1-299); conditions: protein: recombinant; tags: N-terminal GST; dsDNA, one strand shown
# Outline: as §1
# [10] = target: ETV1 (Homo sapiens, UniProt P50549 1-477); conditions: protein: recombinant; tags: N-terminal GST; dsDNA, one strand shown
# Outline: as §1
# [11] = target: T6, ERF (Homo sapiens, UniProt P50548 1-548); conditions: protein: recombinant; tags: N-terminal GST; dsDNA, one strand shown
# T6 sequence: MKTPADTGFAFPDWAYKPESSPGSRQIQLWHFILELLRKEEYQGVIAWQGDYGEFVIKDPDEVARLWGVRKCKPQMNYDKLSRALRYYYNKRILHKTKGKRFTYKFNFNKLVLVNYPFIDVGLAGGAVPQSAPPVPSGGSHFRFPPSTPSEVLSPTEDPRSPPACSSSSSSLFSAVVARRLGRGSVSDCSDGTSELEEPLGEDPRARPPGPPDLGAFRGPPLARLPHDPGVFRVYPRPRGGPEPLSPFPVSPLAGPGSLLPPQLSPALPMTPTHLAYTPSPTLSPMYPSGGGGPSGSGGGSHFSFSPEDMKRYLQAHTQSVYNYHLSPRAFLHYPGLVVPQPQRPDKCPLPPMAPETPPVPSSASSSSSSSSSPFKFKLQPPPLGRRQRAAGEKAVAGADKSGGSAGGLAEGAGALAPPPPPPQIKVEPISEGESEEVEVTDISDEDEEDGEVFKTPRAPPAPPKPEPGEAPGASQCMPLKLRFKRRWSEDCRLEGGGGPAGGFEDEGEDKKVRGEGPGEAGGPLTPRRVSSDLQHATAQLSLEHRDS
# Outline: as §1
# [12] = target: T7, ETV3L (Homo sapiens, UniProt Q6ZN32 1-361); conditions: protein: recombinant; tags: N-terminal GST; dsDNA, one strand shown
# T7 sequence: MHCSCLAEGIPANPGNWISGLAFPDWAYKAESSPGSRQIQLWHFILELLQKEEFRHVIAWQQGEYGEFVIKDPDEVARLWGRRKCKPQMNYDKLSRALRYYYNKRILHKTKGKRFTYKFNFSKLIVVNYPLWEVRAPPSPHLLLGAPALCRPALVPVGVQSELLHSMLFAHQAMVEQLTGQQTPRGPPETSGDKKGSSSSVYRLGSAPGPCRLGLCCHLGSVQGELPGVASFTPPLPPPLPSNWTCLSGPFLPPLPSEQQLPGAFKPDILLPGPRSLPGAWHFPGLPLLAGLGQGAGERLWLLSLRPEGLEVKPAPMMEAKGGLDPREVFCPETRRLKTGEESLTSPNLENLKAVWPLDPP
# Outline: as §1
# [13] = target: T8, ETS2 (Homo sapiens, UniProt P15036 1-469); conditions: protein: recombinant; tags: N-terminal GST; dsDNA, one strand shown
# T8 sequence: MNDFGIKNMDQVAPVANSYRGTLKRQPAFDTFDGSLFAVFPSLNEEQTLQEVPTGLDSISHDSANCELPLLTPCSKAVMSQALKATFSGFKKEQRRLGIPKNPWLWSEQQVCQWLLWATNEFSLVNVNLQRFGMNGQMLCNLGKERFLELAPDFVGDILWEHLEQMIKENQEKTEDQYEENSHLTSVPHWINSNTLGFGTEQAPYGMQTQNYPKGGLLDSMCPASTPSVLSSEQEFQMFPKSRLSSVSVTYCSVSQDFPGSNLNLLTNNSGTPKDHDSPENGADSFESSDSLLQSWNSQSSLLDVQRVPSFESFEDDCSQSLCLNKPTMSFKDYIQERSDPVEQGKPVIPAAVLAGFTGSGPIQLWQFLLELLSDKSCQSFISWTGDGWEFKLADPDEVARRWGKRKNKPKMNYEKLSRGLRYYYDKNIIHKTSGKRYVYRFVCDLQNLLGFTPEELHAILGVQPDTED
# Outline: as §1
# [14] = target: T9, SPDEF (Homo sapiens, UniProt O95238 1-335); conditions: protein: recombinant; tags: N-terminal GST; dsDNA, one strand shown
# T9 sequence: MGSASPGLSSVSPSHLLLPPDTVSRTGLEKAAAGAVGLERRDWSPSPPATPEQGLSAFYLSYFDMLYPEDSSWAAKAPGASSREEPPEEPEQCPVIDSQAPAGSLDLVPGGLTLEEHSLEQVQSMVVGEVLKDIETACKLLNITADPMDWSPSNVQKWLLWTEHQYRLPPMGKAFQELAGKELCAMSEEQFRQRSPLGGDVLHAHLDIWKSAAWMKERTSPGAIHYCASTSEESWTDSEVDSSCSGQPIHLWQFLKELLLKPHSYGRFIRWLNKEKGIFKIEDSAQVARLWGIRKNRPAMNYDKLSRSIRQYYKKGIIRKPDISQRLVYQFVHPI
# Outline: as §1
# [15] = target: T10, ETV7 (Homo sapiens, UniProt Q9Y603 1-341); conditions: protein: recombinant; tags: N-terminal GST; dsDNA, one strand shown
# T10 sequence: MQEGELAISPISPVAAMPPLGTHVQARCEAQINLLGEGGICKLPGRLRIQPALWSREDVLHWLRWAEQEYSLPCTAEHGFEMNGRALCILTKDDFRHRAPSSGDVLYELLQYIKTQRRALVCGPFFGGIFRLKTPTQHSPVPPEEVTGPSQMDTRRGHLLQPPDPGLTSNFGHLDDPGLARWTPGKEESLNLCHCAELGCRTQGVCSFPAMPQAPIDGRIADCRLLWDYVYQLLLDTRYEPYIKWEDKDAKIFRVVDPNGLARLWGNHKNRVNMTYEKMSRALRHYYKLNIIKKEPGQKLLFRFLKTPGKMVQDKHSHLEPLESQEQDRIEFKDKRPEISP
# Outline: as §1
# [16] = target: T11, ELF5 (Homo sapiens, UniProt Q9UKW6-2 1-255); conditions: protein: recombinant; tags: N-terminal GST; dsDNA, one strand shown
# T11 sequence: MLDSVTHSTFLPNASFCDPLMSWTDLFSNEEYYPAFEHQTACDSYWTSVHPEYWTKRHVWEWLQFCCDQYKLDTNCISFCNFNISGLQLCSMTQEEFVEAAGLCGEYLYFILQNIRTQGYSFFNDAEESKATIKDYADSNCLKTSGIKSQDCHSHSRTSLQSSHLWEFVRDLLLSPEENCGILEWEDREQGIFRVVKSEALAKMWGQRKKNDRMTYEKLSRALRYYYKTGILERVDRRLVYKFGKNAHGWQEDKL
# Outline: as §1
# [17] = target: T12, ETV3 (Homo sapiens, UniProt P41162-2 1-143); conditions: protein: recombinant; tags: N-terminal GST; dsDNA, one strand shown
# T12 sequence: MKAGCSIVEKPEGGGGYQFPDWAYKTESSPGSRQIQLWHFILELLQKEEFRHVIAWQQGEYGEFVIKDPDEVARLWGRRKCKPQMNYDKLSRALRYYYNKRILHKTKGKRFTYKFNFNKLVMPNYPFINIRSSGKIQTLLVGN
# Outline: as §1
# [18] = target: ETV6 (Homo sapiens, UniProt P41212 1-452); conditions: protein: recombinant; tags: N-terminal GST; dsDNA, one strand shown
# Outline: as §1
# Chain of ETV6 (P41212 whole entry): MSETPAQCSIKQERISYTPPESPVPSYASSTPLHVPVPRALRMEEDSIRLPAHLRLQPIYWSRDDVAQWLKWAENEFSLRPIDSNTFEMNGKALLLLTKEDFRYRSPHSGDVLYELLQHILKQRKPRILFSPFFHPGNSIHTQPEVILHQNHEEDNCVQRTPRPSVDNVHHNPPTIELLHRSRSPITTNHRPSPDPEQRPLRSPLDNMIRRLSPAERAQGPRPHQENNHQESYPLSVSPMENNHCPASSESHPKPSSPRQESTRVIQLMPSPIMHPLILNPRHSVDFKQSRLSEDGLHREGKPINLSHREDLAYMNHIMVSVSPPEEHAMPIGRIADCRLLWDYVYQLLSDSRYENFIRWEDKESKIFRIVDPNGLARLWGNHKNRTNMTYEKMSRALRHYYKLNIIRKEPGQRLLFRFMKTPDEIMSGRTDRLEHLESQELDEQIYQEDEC
# Chain of ETV5 (P41161 whole entry): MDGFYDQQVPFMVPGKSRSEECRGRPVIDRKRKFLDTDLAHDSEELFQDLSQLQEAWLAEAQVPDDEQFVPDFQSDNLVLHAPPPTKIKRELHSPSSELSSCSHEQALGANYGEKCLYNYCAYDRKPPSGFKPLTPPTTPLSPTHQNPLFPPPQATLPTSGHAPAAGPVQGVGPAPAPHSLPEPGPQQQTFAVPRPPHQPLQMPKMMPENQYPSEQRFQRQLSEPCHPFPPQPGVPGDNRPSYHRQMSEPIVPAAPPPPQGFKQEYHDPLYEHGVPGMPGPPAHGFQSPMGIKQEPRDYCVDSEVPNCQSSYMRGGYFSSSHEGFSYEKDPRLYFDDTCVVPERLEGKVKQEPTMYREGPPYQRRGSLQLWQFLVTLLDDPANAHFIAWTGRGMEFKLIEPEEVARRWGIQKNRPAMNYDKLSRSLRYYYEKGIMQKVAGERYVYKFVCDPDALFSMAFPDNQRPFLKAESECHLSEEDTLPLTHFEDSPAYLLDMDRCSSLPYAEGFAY
# Chain of ETV1 (P50549 whole entry): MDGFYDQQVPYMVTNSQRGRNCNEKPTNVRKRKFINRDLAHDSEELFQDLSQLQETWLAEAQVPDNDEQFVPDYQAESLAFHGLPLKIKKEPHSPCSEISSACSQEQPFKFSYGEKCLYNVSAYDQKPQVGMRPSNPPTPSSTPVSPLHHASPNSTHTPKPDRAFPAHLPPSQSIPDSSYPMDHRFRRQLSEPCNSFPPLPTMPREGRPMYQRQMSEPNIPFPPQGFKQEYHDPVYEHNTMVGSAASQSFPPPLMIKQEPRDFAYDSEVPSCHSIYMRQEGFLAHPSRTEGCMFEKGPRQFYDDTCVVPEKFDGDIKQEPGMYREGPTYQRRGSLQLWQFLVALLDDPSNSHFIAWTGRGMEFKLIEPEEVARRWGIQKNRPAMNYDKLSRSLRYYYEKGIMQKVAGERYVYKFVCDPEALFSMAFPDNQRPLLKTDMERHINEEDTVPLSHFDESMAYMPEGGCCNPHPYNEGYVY
# Chain of CRX (O43186 whole entry): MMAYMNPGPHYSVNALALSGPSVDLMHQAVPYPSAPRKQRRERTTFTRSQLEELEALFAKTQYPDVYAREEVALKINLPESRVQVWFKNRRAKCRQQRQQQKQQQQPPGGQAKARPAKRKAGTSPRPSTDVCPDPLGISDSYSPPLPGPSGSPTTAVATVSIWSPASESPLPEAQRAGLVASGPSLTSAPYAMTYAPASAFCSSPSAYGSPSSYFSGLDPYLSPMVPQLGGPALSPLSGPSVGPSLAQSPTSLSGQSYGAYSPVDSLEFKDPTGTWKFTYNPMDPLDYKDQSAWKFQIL
# Chain of HSF1 (Q00613 whole entry): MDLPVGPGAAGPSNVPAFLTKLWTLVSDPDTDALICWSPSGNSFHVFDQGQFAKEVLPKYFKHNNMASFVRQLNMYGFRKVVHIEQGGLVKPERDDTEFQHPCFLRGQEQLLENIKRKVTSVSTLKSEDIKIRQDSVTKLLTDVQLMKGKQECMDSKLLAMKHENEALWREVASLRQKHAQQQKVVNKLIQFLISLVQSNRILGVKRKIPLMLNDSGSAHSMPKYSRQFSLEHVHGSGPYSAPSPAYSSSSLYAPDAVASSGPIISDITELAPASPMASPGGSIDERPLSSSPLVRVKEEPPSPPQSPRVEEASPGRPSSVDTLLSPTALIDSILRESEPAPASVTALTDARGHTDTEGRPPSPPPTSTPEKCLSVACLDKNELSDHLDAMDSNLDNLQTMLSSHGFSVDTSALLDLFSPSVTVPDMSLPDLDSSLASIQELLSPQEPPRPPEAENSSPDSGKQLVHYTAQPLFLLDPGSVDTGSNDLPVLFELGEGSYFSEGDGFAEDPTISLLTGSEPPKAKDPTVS
# Chain of ELF4 (Q99607 whole entry): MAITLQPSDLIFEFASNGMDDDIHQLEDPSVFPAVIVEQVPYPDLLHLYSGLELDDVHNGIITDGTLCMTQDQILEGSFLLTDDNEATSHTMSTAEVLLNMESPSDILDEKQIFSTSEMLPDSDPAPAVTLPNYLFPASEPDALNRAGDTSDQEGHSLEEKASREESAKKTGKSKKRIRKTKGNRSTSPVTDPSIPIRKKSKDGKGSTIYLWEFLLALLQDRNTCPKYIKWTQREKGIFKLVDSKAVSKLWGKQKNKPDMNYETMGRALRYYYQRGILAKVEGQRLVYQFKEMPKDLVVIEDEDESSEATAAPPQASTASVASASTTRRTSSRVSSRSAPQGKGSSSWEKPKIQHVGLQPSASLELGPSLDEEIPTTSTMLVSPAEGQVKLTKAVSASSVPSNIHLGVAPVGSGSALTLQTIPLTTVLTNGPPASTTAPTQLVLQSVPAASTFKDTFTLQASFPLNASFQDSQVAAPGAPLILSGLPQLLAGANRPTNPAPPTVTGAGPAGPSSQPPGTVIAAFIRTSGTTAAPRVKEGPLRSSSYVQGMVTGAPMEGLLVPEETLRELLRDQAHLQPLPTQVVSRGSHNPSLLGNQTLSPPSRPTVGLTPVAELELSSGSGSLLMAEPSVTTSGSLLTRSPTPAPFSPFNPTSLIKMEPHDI
sequence,measurement,setting,value
ATTTCG,binding signal,[1],"1.25 fold enrichment (6-mer frequency, TF over GST control)"
same,binding signal,[2],"1.26 fold enrichment (6-mer frequency, TF over GST control)"
same,binding signal,[3],"1.63 fold enrichment (6-mer frequency, TF over GST control)"
same,binding signal,[4],"1.26 fold enrichment (6-mer frequency, TF over GST control)"
same,binding signal,[5],"1.29 fold enrichment (6-mer frequency, TF over GST control)"
same,binding signal,[6],"1.49 fold enrichment (6-mer frequency, TF over GST control)"
same,binding signal,[7],"1.22 fold enrichment (6-mer frequency, TF over GST control)"
same,binding signal,[8],"1.2 fold enrichment (6-mer frequency, TF over GST control)"
same,binding signal,[9],"1.45 fold enrichment (6-mer frequency, TF over GST control)"
same,binding signal,[10],"1.34 fold enrichment (6-mer frequency, TF over GST control)"
same,binding signal,[11],"1.2 fold enrichment (6-mer frequency, TF over GST control)"
same,binding signal,[12],"1.31 fold enrichment (6-mer frequency, TF over GST control)"
same,binding signal,[13],"1.3 fold enrichment (6-mer frequency, TF over GST control)"
same,binding signal,[14],"1.27 fold enrichment (6-mer frequency, TF over GST control)"
same,binding signal,[15],"1.26 fold enrichment (6-mer frequency, TF over GST control)"
same,binding signal,[16],"1.27 fold enrichment (6-mer frequency, TF over GST control)"
same,binding signal,[17],"1.27 fold enrichment (6-mer frequency, TF over GST control)"
same,binding signal,[18],"1.35 fold enrichment (6-mer frequency, TF over GST control)"
